# Only some compounds are listed: those with a hit (about 1.8% of all), similar ones and a draw of the others.
# sdo1 growth: growth rescue of sdo1-depleted yeast, primary screen, S. cerevisiae, bone marrow failure model. S. cerevisiae sdo1-depleted JHY4D growth rescue, OD600 30 h; hits give high values; pdr5 snq2 efflux-pump mutant strain. hit rate 0.21% among 140,000. z-score at 10 µM;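 active = z-score above 3 at both the 24 hr and the 30 hr optical density reads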;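 note: z-score against mean and SD of all compound wells on the same plate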
# Phagocyt inh: inhibitors of macrophage phagocytosis, primary screen, imaging, J774A.1 cells, IgG beads; AID 1029, 2008; J774A.1 macrophage IgG-bead phagocytosis; inhibition, % at 5 µM; hit rate 0.07% among 110,000;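 active = inhibition above the mean of the plate negative controls plus 5 SD, cut at about 13% in these data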;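 note: phagocytic index as fraction of beads internalized from green versus red external bead signal; plate controls were DMSO negative control for no effect and cytochalasin-D positive control for full effect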
# Measles CPE: compounds protecting cells from measles virus cytopathic effect, primary screen, measles RdRp inhibitor project, single point, MLSMR library, absorbance; Measles virus-infected cells, CPE protection; protection (pct of control), % at 4 µM; hit rate 1.5% among 140,000; in the data active = protection mostly above about 24%, no sharp cut-off; inactive = mostly below about 26%
# An asterisk follows results filed as active; x = no result given; [ ] = another dose, or the depositor's remark.
SMILES,sdo1 growth,Phagocyt inh,Measles CPE
COc1ccc(CC(=O)N2CCN(c3ccccn3)CC2)cc1,0.01,x,7
COc1ccc(NC(=O)/C=C/c2cc(Br)ccc2OC)cc1,-0.76,-5,23*
CCCC(=O)Nc1cc(C(=O)O)ccc1S(=O)(=O)c1ccc(Cl)cc1,0.52,-2,4
COc1ccccc1-n1c(C)nnc1SCC(=O)Nc1cccc(C(C)=O)c1,0.5,0,15
CCCC(=O)N1CCN(c2ccc(C(=O)c3ccc(OC)c(Br)c3)cc2F)CC1,x,-1,x
O=C(N/N=C/c1cccc([N+](=O)[O-])c1)c1cc2ccccc2o1,-0.68,-1,12
Cc1ccc(N2CC(C(=O)Nc3nccs3)CC2=O)cc1Cl (configuration not stated),-0.38,-1,4
O=C(CSc1ncnc2sc3c(c12)CCCC3)c1ccco1,-1.1,1,46*
O=C(CN1C(=O)CCC1=O)c1ccc(-c2ccccc2)cc1,0.08,1,33*
CN(C)c1nc(N)c([N+](=O)[O-])c(NCCO)n1,0.24,x,30
O=C1c2ccccc2-c2cccc(C(=O)N3CCCCCC3)c21,-1.6,-2,29*
CC(C)n1nc(C(=O)OCn2nnc3ccccc3c2=O)c2ccccc2c1=O,0.11,-15,26
c1ccc2c(c1)OCCOCCOCCOCCOc1ccccc1OCCOCCOCCO2,-0.65,-4,47*
O=C(CSc1nnc(-c2ccc(F)cc2)c2ccccc12)Nc1ccccc1,-1.2,-4,12
CN(C)S(=O)(=O)c1ccc(NC(=O)COc2ncnc3c2cnn3-c2ccccc2)cc1,0.42,-8,20
COc1cc(-c2cc(C(=O)Nc3c(Cl)cc(Cl)cc3Cl)c3ccccc3n2)cc(OC)c1OC,0.76,1,8
O=C(Nc1cccc2ccccc12)NC1CCCc2ccccc21 (configuration not stated),1.1,x,4
CCOC(=O)N1CCN(C(=O)CN(c2ccc3c(c2)OCO3)S(C)(=O)=O)CC1,1.1,1,8
Cc1ccc(OCC(=O)N2CC3(C)CC2CC(C)(C)C3)cc1 (configuration not stated),-0.68,x,6
COc1ccc2c(c1)C(c1ccccc1)=NNC(c1ccco1)=N2,-0.37,1,49*
COc1ccc(S(=O)(=O)Nc2ccc3c(c2)COC3=O)cc1OC,1.6,0,12
O=C(NC(=S)Nc1ccc(S(=O)(=O)Nc2nccs2)cc1)c1ccccc1,1.6,-8,9
Cc1ccc(S(=O)(=O)N(C)CC(=O)OCC(=O)NC(c2ccccc2)c2ccccc2)cc1,0.05,x,5
CN(C)c1ccc(C2SCCN2C(=O)c2ccc([N+](=O)[O-])cc2)cc1 (configuration not stated),0.44,x,3
COc1ccc2nc(NC(=O)CCN3C(=S)NC(C)(C)CC3C)sc2c1 (configuration not stated),-0.08,-4,16
SMILES,sdo1 growth,Phagocyt inh,Measles CPE
Cc1ccc(-c2csc(NC(=O)CCCc3cccs3)n2)cc1,0.54,-5,7
O=C(OC(C(=O)NCc1cccs1)c1ccccc1F)c1ccco1 (configuration not stated),0.05,x,42*
Cc1cc(C)c2nc(N3CCCN(C(=O)c4cnccn4)CC3)c(C#N)cc2c1,-1.9,0,18
O=C(NCc1cccnc1)C1CCCN(S(=O)(=O)c2ccc(Br)cc2)C1 (configuration not stated),0.07,-2,26
O=S(=O)(/C=C/c1ccccc1)N1CCN(c2ccccc2)CC1,1.1,-1,4
Cc1ccc(N2NC(C)(c3cccs3)NC2=S)cc1 (configuration not stated),-1.4,-3,26
O=C(CCCCCN1C(=O)c2ccccc2C1=O)Nc1ccc2c(c1)OCCO2,0.03,x,2
CCCc1[nH]nc2c1C(c1ccc(OC(=O)N3CCOCC3)c(OC)c1)C(C#N)=C(N)O2 (configuration not stated),-0.19,-2,8
Cc1cc(C)nc(N2CCC(C(=O)NCC3CCCCC3)CC2)n1,0.22,-1,33*
COc1cc(NC(=O)COC(=O)c2cc(S(=O)(=O)N3CCCCC3)ccc2Cl)c(C)cc1[N+](=O)[O-],0.7,4,4
O=C(COC(=O)CCSc1ccccc1)NCc1ccccc1Cl,1.3,-12,75*
O=C(NCc1ccccc1)c1cccc(COc2cc(Cl)ccc2Cl)c1,-0.17,-11,44*
Cn1nnnc1SCCNCc1ccncc1,-0.01,-3,27
Cn1c(=O)c(C(=O)COC(=O)c2cc(-c3ccccc3)nc3ccccc23)c(N)n(Cc2ccccc2)c1=O,-0.23,x,25*
C=CCn1c(SCc2c(C)noc2C)nc2sc3c(c2c1=O)CCCC3,-0.8,-3,1
CCN(C(=O)COc1ccc(C)nc1[N+](=O)[O-])C1CCS(=O)(=O)C1 (configuration not stated),1.3,-6,31
CCN(CCO)Cc1csc2ccc(C(C)(C)C)cc12,-0.6,-2,8
O=[N+]([O-])c1ncn(Cc2c(Cl)cccc2Cl)n1,1.5,-8,25
COc1ccc(Oc2nccc(-c3ccccc3)c2C#N)cc1,-1.4,x,3
CC1(C)CC(=O)c2cnc(NC(=O)CSc3nc4ccccc4o3)nc2C1,-0.9,x,17*
COC(=O)[C@@]1(Cc2ccccc2)[C@@H]2C(=CC(=O)[C@H]2CC(=O)C(=O)N(C)C)CN1C(=O)c1ccccc1,-0.78,x,82*
CCN(CC)S(=O)(=O)c1ccc(-c2nnco2)cc1,0.63,x,2
CCc1ccc(N2CC(C(=O)Nc3nccs3)CC2=O)cc1 (configuration not stated),0.19,2,35*
Cc1ccc(NC(=O)COC(=O)Cn2nc(C)c([N+](=O)[O-])c2C)c([N+](=O)[O-])c1,0.21,-3,40*
COc1ccc(C(=O)/C=C/c2ccc(OC)c(Cn3nnc4ccccc43)c2)cc1,-0.56,x,6
SMILES,sdo1 growth,Phagocyt inh,Measles CPE
COc1ccc(N(CC(=O)N2CCN(C)CC2)S(C)(=O)=O)cc1OC,0.16,0,50*
CCc1c(C)sc(NC(=O)C2CC2c2ccccc2)c1C(N)=O (configuration not stated),-1.3,3,38*
O=C(COC(=O)c1cccs1)c1ccccc1,-0.04,0,16
COc1cc(NC(=O)C2CCCCC2)c(OC)cc1NC(=O)CN1CCCCC1,0.21,0,47*
CCN(CC)C(=O)c1ccc2c3c(cccc13)C(=O)N(CCc1ccc(OC)c(OC)c1)C2=O,0.14,2,15
O=C(Nc1ccc([N+](=O)[O-])cn1)C1CC2CCC1C2 (configuration not stated),0.9,-1,2
CC(NC(=O)COC(=O)/C(=C/c1cccs1)c1cccs1)c1ccccc1 (configuration not stated),-1.2,-2,16
CCOC(=O)c1nn(-c2ccccc2F)c(-c2ccccc2)c1C(=O)c1ccccc1,0.22,x,13
Cc1ccc(SCCc2ccc(C)nc2)cc1,1.2,-4,7
CNCCOc1nc(N2CCOCC2)nc(C)c1[N+](=O)[O-],2.1,-7,56*
CCN(CC)S(=O)(=O)c1cc(C(=O)Nc2cc(Cl)ccc2N2CCN(C)CC2)ccc1Cl,-2.4,1,3
COc1ccc(NC(=O)Nc2ccccc2C(=O)N2CCCC2)cc1,1.6,10,12
CCc1nn(C)c(-c2n[nH]c(=S)n2N)c1Cl,0.22,x,44*
